Screening results from PubChem BioAssay.
NOMO-1 viab: STK33 inhibitor candidate reducing NOMO-1 cell viability; NOMO-1 AML viability, CellTiter-Glo luminescence, 72 h; inhibition, % (test concentration not listed); 37,000 compounds, 7.5% hits; AID 2330; in the data active means inhibition above about 80%; inconclusive means no clear call, values can overlap the other calls
PD-1 reverse act: reversal of PD-1 mediated T-cell inhibition. primary human CD4 T cells, PD-L1 beads, CellTiter-Glo 96 h. 29,000 tested, under 10 active. activation, % (no concentration beside the values); call rule not given here;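 further: 0% = median vehicle wells and 100% = positive control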
ROS inducer: cancer cell ROS induction | ROS induction (% of piperlongumine), % at 10 µM | 46,000 compounds, 2% hits | AID 624156 | U2OS ROS induction, H2DCF-DA fluorescence; in the data active means ROS induction above about 79%, passing the limit was not always enough; inconclusive means no clear call, values can overlap the other calls;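 further: 0% = DMSO vehicle median and 100% = reference compound median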
YB-1 expression: YB-1 expression inhibition; U2OS, qRT-PCR YB-1 vs CDIP delta delta Cp, 16 h; stronger effect = higher value; zero = DMSO, each unit about twofold; delta delta Cp (YB-1 minus CDIP) (concentration not given with the values); 30,000 compounds, 0.37% hits; AID 434959;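 active means delta delta Cp rounded down to an integer at or above 3, about 3 SD of DMSO wells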;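 further: higher means less YB-1 transcript or more CDIP transcript relative to DMSO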
Numbers without * were called inactive; ? = inconclusive; . = no result shown. Shown is part of a subset that was picked to be rich in hits.

SMILES	NOMO-1 viab	PD-1 reverse act	ROS inducer	YB-1 expression
C=CCn1c(SCC(=O)Nc2ccc(C)cc2)nc2sc3c(c2c1=O)CCCC3	.	.	11	.
Cc1ccc2c(c1O)C(=O)c1ccc(O[C@@H]3O[C@H](CO[C@@H]4OC[C@@H](O)[C@H](O)[C@H]4O)[C@@H](O)[C@H](O)[C@H]3O)cc1C2=O	-2	1	18	-0.046
COc1ccc(S(=O)(=O)Nc2ccc3c(c2)C(=O)N([C@@H](C)CO)C[C@H](C)[C@@H](CN(C)Cc2ccc(Oc4ccccc4)cc2)O3)cc1	71	0	23	0.0017
O[C@H]1[C@H]2c3cc4c(cc3CN3CCC(=C[C@@H]1O)[C@H]23)OCO4	142*	-6	-1	0.07
C[C@@H]1CN([C@@H](C)CO)C(=O)c2cccc(NC(=O)c3nc4ccccc4s3)c2O[C@@H]1CN(C)Cc1ccc2c(c1)OCO2	90*	-2	.	-0.59
COc1ccc(NC(=O)Nc2cccc3c2O[C@@H](CN(C)Cc2ccc(Cl)c(Cl)c2)[C@H](C)CN([C@H](C)CO)C3=O)cc1	102*	.	48	0.05
Cc1ccc(CSCC(=O)N2CCN(c3ccccc3)CC2)cc1	.	.	1	.
COc1ccc(CN(C)C[C@@H]2OCCCC[C@@H](C)Oc3ccc(NC(=O)Nc4ccc(C(F)(F)F)cc4)cc3C(=O)N([C@H](C)CO)C[C@@H]2C)cc1	113*	-5	35	0.037
COC(=O)C(C)c1ccc(C(=O)c2cccs2)cc1 (configuration not stated)	-6	.	3	0.062
C[C@H]1CN([C@@H](C)CO)C(=O)c2cc(NC(=O)Nc3cccc4ccccc34)ccc2O[C@@H]1CN(C)Cc1ccc2c(c1)OCO2	15	-2	120*	0.34
COc1ccc(OC)c(S(=O)(=O)ON2C(=O)c3ccccc3C2=O)c1	119*	-15	?	.
C[C@H]1CN([C@@H](C)CO)C(=O)c2cc(NC(=O)NC3CCCCC3)ccc2O[C@@H]1CN(C)Cc1ccc2c(c1)OCO2	26	1	17	0.12
C[C@H](CO)N1C[C@H](C)[C@H](CN(C)Cc2ccc(C(F)(F)F)cc2)Oc2c(NC(=O)Nc3ccc4c(c3)OCO4)cccc2C1=O	?	-4	13	0.21
Cc1ccc(S(=O)(=O)N(C)C[C@@H]2Oc3ccc(NC(=O)Nc4ccc5c(c4)OCO5)cc3CC(=O)N([C@H](C)CO)C[C@H]2C)cc1	-4	-2	11	0.31
CC(=O)N1CCSc2cc(S(=O)(=O)Nc3cccc(C)c3)ccc21	.	.	19	.
COc1ccc(S(=O)(=O)Nc2ccc3c(c2)C(=O)N([C@@H](C)CO)C[C@H](C)[C@@H](CN(C)Cc2ccc(-c4ccccc4)cc2)O3)cc1	47	1	128*	0.084
O=C(COc1ccc2ccccc2c1)Nc1cccc(-c2nc3ncccc3o2)c1	.	.	27	.
C=CCN1C(=O)[C@@]2(O[C@@H](CCO)[C@H]([Si](C)(C)c3ccc(OC)cc3)[C@H]2C)c2cc(NC(C)=O)ccc21	.	.	106*	-0.25
C[C@@H]1CN([C@H](C)CO)C(=O)c2cccc(NC(=O)Nc3ccccc3)c2O[C@@H]1CN(C)Cc1ccc(C(F)(F)F)cc1	38	1	-12	0.41
CC1(C)CC(=O)C2=C(C1)Nc1ccccc1N(C(=O)C(F)(F)F)C2c1ccc(Cl)cc1Cl (configuration not stated)	87*	0	10	-0.094
C[C@H]1CN([C@@H](C)CO)C(=O)Cc2cc(NC(=O)CCCCCC(=O)Nc3ccccc3N)ccc2O[C@H]1CN(C)Cc1ccc(-c2ccccc2)cc1	142*	-3	12	-0.57
COc1ccc(S(=O)(=O)N(C)C[C@@H]2Oc3ccc(NC(=O)Nc4ccc(C(F)(F)F)cc4)cc3C(=O)N([C@H](C)CO)C[C@H]2C)cc1	113*	2	1	-0.25
C[C@@H]1CN([C@@H](C)CO)C(=O)c2cccc(NC(=O)Nc3ccc(C(F)(F)F)cc3)c2O[C@H]1CN(C)Cc1ccccc1	103*	-7	3	-0.38
C[C@@H]1CN([C@H](C)CO)C(=O)c2cc(NC(=O)NC3CCCCC3)ccc2O[C@H]1CN(C)Cc1ccc(-c2ccccc2)cc1	?	-4	19	-0.039
C[C@@H]1CN([C@H](C)CO)C(=O)c2cccc(NC(=O)CCCCCC(=O)Nc3ccccc3N)c2O[C@H]1CN(C)S(=O)(=O)c1ccc(Cl)cc1	121*	0	-8	-0.53
SMILES	NOMO-1 viab	PD-1 reverse act	ROS inducer	YB-1 expression
C[C@@H]1CN([C@H](C)CO)C(=O)c2cccc(NC(=O)Nc3cccc4ccccc34)c2O[C@@H]1CN(C)Cc1ccc(Cl)c(Cl)c1	62	-2	-1	-0.59
C[N+]1(C/C=C2/COCO2)CCCCC1	3	-1	5	-0.11
COc1ccccc1N(CC(=O)N1CCN(C)CC1)S(C)(=O)=O	7	2	11	.
O=C(Oc1ccc(OC(=O)c2ccco2)cc1)c1ccco1	58	-5	-3	0.52
Cc1cccc(OCC(=O)NC(=S)Nc2ccc(C)cc2O)c1	102*	-11	6	.
C[C@H]1CN([C@@H](C)CO)C(=O)Cc2cc(NC(=O)Nc3ccc(C(F)(F)F)cc3)ccc2O[C@H]1CN(C)Cc1ccc(-c2ccccc2)cc1	128*	-3	12	0.079
CC(C)C(NC(=O)c1ccc(CN2CCN(c3ccccc3)CC2)cc1)C(C)C	.	.	-3	.
CCN(CC)CCNc1ncnc2c1sc1nc(N3CCCC3)c3c(c12)CC(C)(C)OC3	113*	-10	-1	.
CN(CC(=O)Nc1ccc(C(N)=O)cc1)S(=O)(=O)c1ccc(F)cc1	18	3	-9	.
C[C@H]1CN([C@@H](C)CO)C(=O)c2cccc(NC(=O)Nc3ccc(C(F)(F)F)cc3)c2O[C@H]1CN(C)Cc1ccccc1	41	.	0	-0.71
C[C@@H]1CN([C@@H](C)CO)C(=O)c2cc(NC(=O)Nc3ccc(C(F)(F)F)cc3)ccc2O[C@H]1CN(C)Cc1ccc(Oc2ccccc2)cc1	118*	-7	31	-0.29
C[C@H]1CN([C@@H](C)CO)C(=O)c2cc(NC(=O)Nc3cccc4ccccc34)ccc2O[C@@H]1CN(C)Cc1ccc(Cl)c(Cl)c1	109*	-3	25	0.067
C[C@H](CO)N1C[C@H](C)[C@H](CN(C)C(=O)Nc2ccc3c(c2)OCO3)Oc2c(NS(=O)(=O)c3ccccc3)cccc2C1=O	-4	.	100*	0.59
COc1ccccc1NC(=O)C(NC(=O)c1ccccc1NC(=O)c1ccccc1)C(C)C (configuration not stated)	.	.	97*	.
CSc1ccc(/C=N/n2nnnc2Nc2ccccc2)cc1	95*	-2	7	-0.26
CCN(CC)CCNc1ccc(CO)c2sc3ccccc3c(=O)c12	102*	.	4	0.62
CCn1c(SCC(=O)N2c3ccccc3Sc3ccccc32)nnc1-c1cc(OC)cc(OC)c1	11	.	.	.
CCC(CCC(=O)Nc1ccccc1[N+](=O)[O-])C(=O)O (configuration not stated)	22	.	.	.
